# Screening results (PubChem)
# SMN2 splice enh: qHTS Assay for Enhancers of SMN2 Splice Variant Expression | HEK293 SMN2-luciferase splicing reporter, luminescence, 30-36 h | Potency, µM (series often up to 46.1 µM), without a hit: at the top dose activity change, positive = activation, usual class: activators | 210,000 compounds, 2.8% hits; further: % of control where 0% means no effect; nearly all actives have a fitted effect of over 55% in size
#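 HEK293 cells carry an SMN2 minigene-luciferase reporter in which exon 7 inclusion puts luciferase in frame. Cells were seeded at 2000 cells/well, attached for 10-12 hours, then exposed to compounds for 30-36 hours at 37C before ONE-Glo luminescence.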
# ELG1 genotox: qHTS screen for small molecules that induce genotoxicity in human embryonic kidney (HEK293T) cells expressing luciferase-tagged ELG1 | 330,000 compounds, 1.3% hits | AID 504466, 2011 | Potency, µM (titrated, usually from 46 µM), for inactives: top-dose activity change, positive = activation, usual class: activators | HEK293T ELG1-luciferase reporter, luminescence, 16 h; further: % of control where 0% means no effect; nearly all actives have a fitted effect of over 60% in size
#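 HEK293T cells expressing luciferase-tagged ELG1 were treated with compound or DMSO for 16 hr at 37°C. Luciferase activity was then read after 30 min with ONE-Glo at room temperature; rising signal flags genetic stress.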
# KinaseGlo FLuc: Counterscreen for Luciferase (Kinase-Glo TM) Inhibition; Kinase-Glo luciferase, ATP luminescence, 8 min; Luciferin 4-monooxygenase (Photuris pensylvanica), Q27757; AID 1379, 2008; Potency, µM (titrated, usually from 38.3 µM), inactives show top-dose activity change, negative = inhibition, hits mostly inhibitors; 200,000 compounds, 0.28% hits; further: on the % scale 0 is the no-effect control and ±100 the full control effect; nearly all actives have a fitted effect of over 60% in size
#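 Substrate mix (final 50 mM imidazole pH 7.2, 50 mM KCl, 7 mM MgCl2, 10 uM ATP, 0.01% Tween 20, 0.05% BSA) plus pin-tool compound, then Kinase-Glo detection mix; 8 min ambient, luminescence read.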
# FLuc modulator: qHTS profiling assay for firefly luciferase inhibitor/activator using purifed enzyme and Km concentrations of substrates (counterscreen for miR-21 project); Potency, µM (doses to about 57.5 µM), for inactives: at the highest dose activity change, negative = inhibition, actives largely listed as inhibitors; Luciferin 4-monooxygenase (Photinus pyralis), P08659; 360,000 compounds, 6.9% hits; purified FLuc, Km substrates, luminescence inhibition;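 further: plate controls were vehicle for no effect and reference inhibitor for full effect; nearly all actives have a fitted effect of over 55% in size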
# Target sequence (P08659 whole entry, looked up): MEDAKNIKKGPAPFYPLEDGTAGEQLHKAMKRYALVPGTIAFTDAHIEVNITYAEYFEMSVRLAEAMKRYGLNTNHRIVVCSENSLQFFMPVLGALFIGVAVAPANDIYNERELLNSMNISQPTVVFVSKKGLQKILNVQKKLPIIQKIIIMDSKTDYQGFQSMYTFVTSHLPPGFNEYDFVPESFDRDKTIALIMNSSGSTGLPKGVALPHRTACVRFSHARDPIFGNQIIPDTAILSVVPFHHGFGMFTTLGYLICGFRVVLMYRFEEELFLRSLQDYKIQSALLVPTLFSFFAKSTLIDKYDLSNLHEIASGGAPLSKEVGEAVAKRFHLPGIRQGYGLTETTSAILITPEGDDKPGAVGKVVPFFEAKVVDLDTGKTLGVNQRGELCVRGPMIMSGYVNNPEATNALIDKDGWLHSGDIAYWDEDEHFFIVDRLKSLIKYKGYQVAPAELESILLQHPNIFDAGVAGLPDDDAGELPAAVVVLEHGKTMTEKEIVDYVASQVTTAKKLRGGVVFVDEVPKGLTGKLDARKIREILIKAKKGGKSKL
#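 Biochemical qHTS of compounds, final roughly 60 µM downward over six points, against 10 nM purified firefly luciferase using Km concentrations of substrates (10 uM D-luciferin, 10 uM ATP) in Tris acetate pH 7.5 buffer; luminescence output.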
# NPC1 promoter act: qHTS Assay for NPC1 Promoter Activators; Huh7 NPC1 promoter luciferase reporter, 24 h; Potency, µM (titrated, usually from 9.22 µM), inactives show at the top dose activation, most hits filed as activators; 320,000 compounds, 2.4% hits; AID 485313, 2010; further: % of control where 0% means no effect; nearly all actives have a fitted effect of over 60% in size
#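 Readout is luciferase luminescence, reflecting NPC1 promoter activation in stably transfected Huh7 cells after 24 h compound exposure at 37 °C in reduced-serum medium with 10% FBS.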
# Rab9 promoter act: qHTS Assay for Rab9 Promoter Activators; 320,000 compounds, 2.8% hits; Huh7 Rab9 promoter-luciferase reporter, luminescence, 24 h; Potency, µM (doses to about 9.22 µM), for inactives: at the highest dose activation, negative = inhibition, most hits filed as activators; further: % of control where 0% means no effect; nearly all actives have a fitted effect of over 60% in size
#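 Stable Rab9-luc Huh7, 1500 cells/well, 2 h settle; cmpd in DMSO, 24 h, 37 °C/5% CO2; luciferase reagent 10 min RT; luminescence.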
# The depositor's hits bear a star; u = inconclusive; x = not tested or not shown; [ ] = remark or other dose. A selection: hits, their analogues and other compounds. The true share with any hit is near 7.3%. The call rests on the fitted dose curve; in most records, active means well fitted curve in the direction sought with a large enough effect; inconclusive means small, poorly fitted or top-dose-only effect, or another doubt; inactive means no such curve, though single readings can be large; an effect the other way counts as inactive or inconclusive. Potency means the concentration at half of the fitted maximal effect.
SMILES,SMN2 splice enh,ELG1 genotox,KinaseGlo FLuc,FLuc modulator,NPC1 promoter act,Rab9 promoter act
CCOC(=O)c1ccc(Nc2nc(=O)c3cccnc3s2)cc1,10µM*,5%,-2%,u,3.5µM*,4.5µM*
CC1=NN(c2ccccc2)C(=O)C1C=Nc1ccc(N(C)C)cc1 (configuration not stated),x,1%,x,u,11%,-3%
Cc1ccc(SCC(=O)Nc2cc([N+](=O)[O-])ccc2O)cc1,x,-6%,0%,17µM*,4%,7%
CCN1CCN(c2csc3ccc(Cl)cc3c2=O)CC1,x,x,x,15µM*,x,x
Cc1cc(C)c(NC(=O)c2nc3ccccc3nc2N2CCCCC2)c(C)c1,x,x,x,0%,x,x
O=S(=O)(Nc1cccc(-c2ccc(N3CCOCC3)nn2)c1)c1cc(C(F)(F)F)ccc1Cl,x,x,x,5.4µM*,x,x
COc1cc(C)ccc1OCCCOc1ccccc1Br,3%,u,-3%,19µM*,u,1.4µM*
COc1cccc(NC(=O)c2csc3c2CCCC3)c1,14µM*,u,-12%,9.5µM*,u,u
COCc1cc(C)nc2sc(C(=O)Nc3cccc(OC)c3)c(N)c12,x,u,x,8.5µM*,2.2µM*,3.2µM*
Cc1ccc(C(=O)NCCc2csc(-c3cccnc3)n2)cc1,u,u,-2%,5.4µM*,20%,u
CCCCOC(=O)c1ccc(NC(=S)NC(=O)c2ccco2)cc1,x,-1%,x,-2%,-3%,5%
Cc1occc1C(=O)N/N=C/C=C/c1ccccc1,13µM*,u,-14%,u,3.5µM*,3.5µM*
Cn1c(CCC(=O)Nc2ccc(F)cc2)nc2cc(S(=O)(=O)N3CCOCC3)ccc21,x,-10%,x,3%,-1%,-6%
COc1ccccc1CNC(=O)C(=O)NCC(c1cccnc1)N1CCN(c2ccccc2)CC1 (configuration not stated),x,x,x,-16%,x,x
O=C(NNC1=NS(=O)(=O)c2ccccc21)c1ccc([N+](=O)[O-])cc1,x,15%,x,1.5µM*,u,28%
COc1cccc(CNC(=O)c2ccc(CN3CC(=O)N4CCCCC4C3=O)cc2)c1 (configuration not stated),x,x,x,-6%,x,x
CC(C)c1ccc(OCC(=O)Nc2cccc(C(=O)Nc3ccccc3C(=O)O)c2)cc1,14%,2%,-1%,21µM*,0%,-4%
CCOc1ncccc1C(=O)OCc1cc(=O)oc2c(C)c(C)ccc12,-5%,0%,-5%,3µM*,-2%,-6%
Cc1oc(C(C)(C)C)cc1C(=O)Nc1ccc2c(c1)OCO2,x,-2%,x,u,22%,19%
Cn1c(CC(=O)Nc2ccccc2)nnc1SCC(=O)Nc1ccc(N2CCOCC2)cc1,x,u,x,12µM*,21%,15%
CC(C)=C[C@H]1[C@@H](COC(=O)c2ccccc2Cl)C1(C)C,-7%[9.22 µM],x,-1%[7.66 µM],x,x,x
CN(C)CCCNc1cc(C(C)(C)C)nc2c(-c3ccccc3)cnn12,x,u,x,8.5µM*,3.5µM*,4µM*
COC(=O)C(C(=O)OC)C1c2ccccc2C=C(C)N1C(=O)OC (configuration not stated),4%[9.22 µM],x,-2%[7.66 µM],x,x,x
CCc1ccc(NC(=O)c2cnn(-c3c(C)cccc3C)c2C2CCN(C(=O)OC(C)(C)C)CC2)cc1,x,x,x,4%,x,x
O=C(O)c1ccccc1NCn1c(=S)sc2ccccc21,-9%[9.22 µM],x,-6%[7.66 µM],x,x,x
SMILES,SMN2 splice enh,ELG1 genotox,KinaseGlo FLuc,FLuc modulator,NPC1 promoter act,Rab9 promoter act
CCOC(=O)N1CCN(C(=O)CSc2nnc(-c3ccc(C)c(C)c3)o2)CC1,-7%,1%,1%,u,0%,5%
O=[N+]([O-])c1ccc(O)c(C2=NNC(c3ccccc3F)C2)c1 (configuration not stated),x,5%,x,3.4µM*,1µM*,0.32µM*
CC1CSc2ccccc2NC1=S (configuration not stated),7%,-6%,-3%,-1%,-1%,1%
COc1ccccc1-c1nnc(SCC(=O)Nc2ccc(N3CCOCC3)cc2)n1C,x,21%,x,19µM*,8%,14%
O=C(O)C12CC3(C(=O)O)CC(C(=O)O)(CC(C(=O)O)(C1)C3=O)C2=O,-16%[9.22 µM],x,-4%[7.66 µM],x,x,x
CC#CCOC(=O)c1c(C)nc2sc3c(c2c1N)CCC(O)C3 (configuration not stated),-59%,16µM*,-1%,u,-10%[46.1 µM],-24%[46.1 µM]
CCCCC1=CC2=C(c3ccco3)C(=O)C(C)(OC(=O)c3cccs3)C(=O)C2=CO1 (configuration not stated),-1%,x,-1%,x,x,x
O=C(Nc1ccc2c(c1)OCO2)c1ccc(=O)[nH]n1,x,10%,x,u,28%,u
Cc1cccc(/C=C/c2ccccc2)n1,u,x,u,x,13µM*,11µM*
CCCC(=O)Nc1ccc2nc(SCC(=O)Nc3ccc(N4CCOCC4)c(Cl)c3)sc2c1,-10%,-12%,-1%,3.8µM*,4µM*,29%
Cc1occc1C(=O)Nc1cc(C(C)(C)C)on1,14µM*,5.2µM*,11µM*,6µM*,2.8µM*,1.6µM*
CCOC(=O)c1cccc(NC(=O)c2cc3c(=O)n(Cc4cccnc4)ccc3nc2C)c1,x,x,x,-2%,x,x
COc1ccc(-c2cc(N3C(=O)Nc4ccccc4N3O)n[nH]2)c(OC)c1,-8%,-10%,2%,15µM*,-2%,-2%
CC(=O)c1cccc(NC(=O)c2ccc(C)c(S(=O)(=O)N3CCOCC3)c2)c1,x,-3%,x,-2%,-2%,-2%
O=C(NCCCCCCNC(=O)ON=C1CCCCC1)ON=C1CCCCC1,-15%,x,-1%[39.9 µM],x,x,x
